The values that follow come from PubChem BioAssay (NCI).

Where “and” joins values, the source holds several entries; their conditions need not be identical. Identical values can stand only once. The panel holds about 83,000 compounds, 20% with a hit somewhere; the sample as a whole holds those more often.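 Activity criterion: percent growth below 10, measured after cells in 96-well plates were exposed to a single compound concentration for 48 hours.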 A number with no mark means an inactive call. Calls of active or inactive are those of the source.

This test has as its system IGROV1 ovarian. The test is described as follows: NCI-60 one-dose screen, 48 h (100 = growth as untreated, 0 = no growth, -100 = all killed). The conditions noted are these: 10 µM unless noted.
For `Cc1c(O)c(O)cc2c3c(oc12)CC(c1ccc2c(c1)OCO2)CC3=O` (configuration not stated), the growth is 38.6%.

For the molecule `COc1cc(F)c(/C=C/c2cc(/C=C/c3cc(OC)c(OC)cc3F)n(-c3cc(F)cc(F)c3)n2)cc1OC`, the growth was 88.6%.

For the molecule `CN1CCN(CCCN2c3ccccc3Sc3ccc(Cl)cc32)CC1`, the growth is 54.5%.

With `O=C(N=Nc1c(O)[nH]c2ccccc12)Nc1ccccc1Cl`, the growth was 65.3%.

On to `OCCN1CCN(CC/C=C2\c3ccccc3Sc3ccc(Cl)cc32)CC1`, for which the growth is 26.3%.

In the case of `COc1nc2ccc(C)cc2cc1/C=[N+](\[O-])c1ccccc1`, the growth is 75.2%.

In the case of `O=C(CCN1CCOCC1)Nc1cccc(-n2cc(-c3ccncc3)c(-c3ccc(Cl)c(O)c3)n2)c1`, the growth is 51.8%.

Regarding `CN1CCN(c2ccc(Nc3ncc(C(N)=O)c(NCCCNC(=O)C4CCC4)n3)cc2)CC1`, the growth was 85.7%.

Take `CN(C)c1ccc2nc3ccc(=O)cc-3sc2c1`: the growth is 50.2% and 57.1%.

As for `CC(=O)N1N=C(c2ccc(Nc3nc(Nc4ccc(F)cc4)nc(Nc4ccc(F)cc4)n3)cc2)CC1c1ccccc1` (configuration not stated), the growth was 117%.

As to `C/C=C(\C)C(=O)N[C@H]1CC[C@]2(C)C3CC[C@@]4(C)C(CC[C@@H]4C(C)N(C)C)C3CCC2[C@H]1OC(C)=O` (some centres not stated), the growth is 9.32% (active).

Regarding `Cc1ccc(-c2nc3nc(-c4ccc(Cl)cc4)nc(N4CCCNCC4)c3o2)cc1`, the growth was -83.8% (active).

On to `Nc1n[nH]c2cccc(C#Cc3cccc(NC(=O)c4ccc(N5CCOCC5)c(C(F)(F)F)c4)c3)c12`, for which the growth was -39.1% (active).

For `O=C1C(c2c[nH]c3ccccc23)=C(c2coc3cc(Br)ccc23)C(=O)N1O`, the growth was 85.2%.

On to `Cc1cc(N2CCCCC2)nc(NCc2cc(Nc3ccnc4cc(Cl)ccc34)ccc2F)n1`, for which the growth is 10.2%.

Regarding `CC1(C)C(N)=Nc2cc(OCCCN3Cc4ccc(OCCc5cn(CC(=O)N6CCC(CCN7CCCC7)CC6)nn5)cc4C3)c(OCC3CC3)cc21`, the growth was 101%.

Consider `CS(=O)(=O)Nc1cc(-c2ccc3ncnc(Nc4ccc(F)c(Cl)c4)c3c2)cnc1Cl`, for which the growth was -14.1% (active).

As for `Cc1cnc(C(=O)NNc2nc3sc4c(c3c(=O)[nH]2)C(C)CCC4)cn1` (configuration not stated), the growth was 14.5%.

Turning to `Cn1cc2c(=O)nc3c(-c4nc5ccccc5[nH]4)n[nH]n3c2n1`, the growth is 91.8%.

On to `Cc1ccc(-c2nc3nc(-c4ccc(F)cc4)nc(N4CCCNCC4)c3o2)cc1`, for which the growth is -88.3% (active).

Turning to `COc1ccc2c(c1)c(-c1nc(-c3c[nH]c4c(Cl)nccc34)cs1)cn2C`, the growth is 56.5%.

For `Cc1nc2sc(C(=O)Nc3cccc4ncccc34)c(N)c2cc1C(C)O` (configuration not stated), the growth was 74.4%.

As for `N=C(N)c1ccc(-c2ccc(-c3ccc(F)cc3)s2)nc1`, the growth is 65.7%.

For `CN(C)CCCn1c2nc(=O)[nH]c(=O)c-2nc2cc(Cl)c(Cl)cc21`, the growth was 54%.

`Brc1ccc(/C=C(/C2=NCCN2)n2ccc3ccccc32)cc1`: the growth is 60.7%.

On to `CCOC(=O)c1c(-c2ccc(OC)cc2)c(C#N)c2c(C#N)c(N)nn2c1N`, for which the growth was 24.6%.

`COc1ccc(S(=O)(=O)Nc2cc(Sc3cccc4cccnc34)c(O)c3ccccc23)cc1`: the growth is 5.99% (active).
